# PKM2 act – qHTS Assay for Activators of Human Muscle isoform 2 Pyruvate Kinase; Pyruvate kinase PKM (Homo sapiens), P14618; purified PKM2, Kinase-Glo ATP luminescence, activation; response scale: 0% is enzyme alone, no compound; Potency, µM (titrated, usually from 57.5 µM), without a hit: at the top dose activation, most hits filed as activators; hit rate 0.34% among 260,000; AID 1631, 2009; further: nearly all actives have a fitted effect of over 55% in size
# Target sequence (P14618 whole entry, looked up, canonical isoform): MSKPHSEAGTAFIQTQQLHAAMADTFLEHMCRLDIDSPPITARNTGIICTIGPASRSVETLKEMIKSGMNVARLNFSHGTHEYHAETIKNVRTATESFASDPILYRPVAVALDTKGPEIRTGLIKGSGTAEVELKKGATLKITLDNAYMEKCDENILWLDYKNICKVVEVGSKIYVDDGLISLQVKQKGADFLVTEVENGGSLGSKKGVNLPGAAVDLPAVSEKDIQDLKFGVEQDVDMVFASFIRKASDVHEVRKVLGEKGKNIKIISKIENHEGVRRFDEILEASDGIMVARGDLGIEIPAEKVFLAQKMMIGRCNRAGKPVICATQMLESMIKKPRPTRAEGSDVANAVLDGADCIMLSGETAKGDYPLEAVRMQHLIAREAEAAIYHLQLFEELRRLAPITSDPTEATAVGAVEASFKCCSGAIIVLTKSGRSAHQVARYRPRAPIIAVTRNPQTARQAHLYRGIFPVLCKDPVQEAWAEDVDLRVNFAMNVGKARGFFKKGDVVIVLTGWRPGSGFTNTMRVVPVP
#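 ATP formation by purified human PK-M2, quantified via coupled luciferase luminescence after 1 h at room temperature with 0.1 mM ADP and 0.5 mM PEP final.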
# Anesthetic bind – qHTS Assay for Identification of Novel General Anesthetics; AID 485281, 2010; Ferritin light chain (Equus caballus), P02791; Potency, µM (top dose mostly 77.5 µM), inactives show top-dose activity change, negative = displacement, most hits filed as inhibitors; apoferritin/1-aminoanthracene competitive binding, fluorescence; hit rate 0.074% among 350,000; further: nearly all actives have a fitted effect of over 20% in size
# Target sequence (P02791 2-175 limits assumed): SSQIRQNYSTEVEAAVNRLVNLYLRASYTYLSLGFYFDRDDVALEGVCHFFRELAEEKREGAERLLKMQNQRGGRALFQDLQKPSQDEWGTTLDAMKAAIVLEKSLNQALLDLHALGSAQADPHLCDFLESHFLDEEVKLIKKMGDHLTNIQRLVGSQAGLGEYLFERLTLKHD
#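 Steps: apoferritin (10 uM) was premixed with half-saturated 1-AMA in PBS, compounds were pin-transferred, plates stood 10 min at room temperature, fluorescence was read at 380/535 nm, and curves were fitted with a Hill equation.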
# TrxR1 substrate – qHTS Assay for Substrates of Mammalian Selenoprotein Thioredoxin Reductase 1 (TrxR1): qHTS; Thioredoxin reductase 1, cytoplasmic (Rattus norvegicus), O89049; purified TrxR1 substrate turnover, NADPH consumption readout; Potency, µM (highest dose often 114 µM), for inactives: at the highest dose activity change, negative = substrate turnover; hit rate 0.01% among 390,000; AID 588456, 2011; further: nearly all actives have a fitted effect of over 50% in size
#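 Rat TrxR1, dispensed at 90 nM, was prereduced with 400 uM NADPH (final) for 5 min at ~22 deg C, then incubated with compound 15 min before 400 uM selenite. A first-read NADPH fluorescence drop versus no-compound background flagged substrates.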
# TrxR1 inh – qHTS Assay for Inhibitors of Mammalian Selenoprotein Thioredoxin Reductase 1 (TrxR1): qHTS | recombinant rTrxR1, NADPH fluorescence consumption, selenite substrate | Potency, µM (doses to about 114 µM), without a hit: at the top dose activity change, negative = inhibition, hits mostly inhibitors | hit rate 1% among 390,000; further: nearly all actives have a fitted effect of over 65% in size
#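 Rat TrxR1 (90 nM in the dispensed reagent) was pre-reduced with 400 uM NADPH for 5 min at room temperature, then incubated with compound for 15 min. After 400 uM selenite was added, NADPH fluorescence (Ex 340/Em 450 nm) was followed for 8 min.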
# GALK inhibitor – qHTS Assay for Inhibitors of Human Galactokinase (GALK); hit rate 0.007% among 270,000; Purified GALK, Kinase-Glo residual ATP luminescence; AID 1868, 2009; P51570; Potency, µM (highest dose often 57.5 µM), for the others: at the top dose activity change, negative = inhibition, hits mostly inhibitors
#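 Kinase-Glo Plus luminescence measured ATP left after a 1 h room-temperature reaction. The reaction used 5 nM GALK, 100 uM galactose and 35 uM ATP at pH 8.0 (20 mM HEPES, 5 mM MgCl2, 60 mM NaCl, 1 mM DTT, 0.01% BSA).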
# mIDH1 inhibitor – qHTS for Inhibitors of mutant isocitrate dehydrogenase 1 (IDH1): qHTS; AID 602179, 2012; IDH1-R132H enzyme, NADPH consumption, diaphorase/resazurin fluorescence; hit rate 0.093% among 390,000; Isocitrate dehydrogenase [NADP] cytoplasmic (Homo sapiens), O75874; Potency, µM (highest dose often 76.6 µM), for the others: at the highest dose activity change, negative = inhibition, usual class: inhibitors; further: nearly all actives have a fitted effect of over 65% in size
#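 IDH1-R132H (0.5 ug/mL dispensed) in pH 7.5 Tris buffer was preincubated 30 min with compound, then given a substrate mix of 0.016 mM NADPH and 2 mM alpha-KG for 80 min at room temperature; remaining NADPH was read by diaphorase/resazurin fluorescence.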
# An asterisk follows results filed as active; i = inactive; ? = inconclusive; . = no result given; [ ] = dose if it differs, or a comment. Shown are actives, neighbours in structure and some others; about 1.3% of the full set was active somewhere. The call rests on the fitted dose curve; in most records, active means well fitted curve in the direction sought with a large enough effect; inconclusive means small, poorly fitted or top-dose-only effect, or another doubt; inactive means no such curve, though single readings can be large; an effect the other way counts as inactive or inconclusive. On the % scale 0 is the no-effect control and ±100 the full control effect; potency means the concentration at half of the fitted maximal effect.
SMILES,PKM2 act,Anesthetic bind,TrxR1 substrate,TrxR1 inh,GALK inhibitor,mIDH1 inhibitor
CCC(=O)N(CC)C1=C(O)c2ccccc2C(=O)C1=O,?,-19%,-23%,1.1µM*,3%,10%
CCCOc1ccc(OCCn2nc(C(=O)O)c3ccccc3c2=O)cc1,32µM*,?,4%[57.1 µM],13%[57.1 µM],1%,0%
Cc1ccccc1N1C(=O)c2sc3nc4c(c(=O)n3c2C1=O)CCC4,10%,-22%,-9%,8.9µM*,0%,-1%
CC1CN(C(=O)N2CCC(C(=O)NCCCc3ccccc3)CC2)c2ccccc2O1 (configuration not stated),.,-3%,3%[11.4 µM],10%,.,-8%
O=S(=O)(NCC(c1ccco1)S(=O)(=O)c1cccs1)c1ccccc1 (configuration not stated),.,-11%,2%[57.1 µM],16µM*,.,-9%
Cc1cc(Oc2ccccc2)nc(C#N)n1,.,.,3%,8%,.,.
CC(C)N1C/C(=C/c2cccnc2)C(=O)/C(=C/c2cccnc2)C1,-1%,0%,3%,?,.,1%
Cc1ccc(CSc2nnc(SCC(=O)N/N=C/c3c[nH]c4ccccc34)s2)cc1,25µM*,-21%,-2%[57.1 µM],12%[57.1 µM],-3%,10%
NCCNc1ccc([N+](=O)[O-])c(Sc2nc3ccccc3[nH]2)c1,2%,-18%,-15%,-16%,.,7%
Cc1ccc(C)c(OCCn2cc(C(=O)O)c3ccccc32)c1,-1%,-6%,-11%[57.1 µM],-19%[57.1 µM],-2%,33µM*
CC(C)(C)NC(=O)C(c1ccc(O)cc1)N(Cc1ccco1)C(=O)CCC(=O)Nc1ccccn1 (configuration not stated),-2%,-12%,6%,15%,-4%,0%
Cn1cnc2c1c(=O)n(Cc1cccc(F)c1)c(=O)n2C,1%[11.5 µM],-11%,7%,20%,6%,3%
Cc1cc(O)c(C(C[N+](=O)[O-])c2ccc(Cl)cc2)c(=O)o1 (configuration not stated),-6%,-10%,-2%,-34%,-2%,3%
Cc1ccccc1N1C(=O)CC(Nc2ccc3c(c2)OCO3)C1=O (configuration not stated),2%,-14%,2%,22%,0%,14%
COc1ccc(S(=O)(=O)NCC(c2ccco2)S(=O)(=O)c2ccc(C)cc2)cc1C (configuration not stated),.,-2%,1%[57.1 µM],11µM*,.,7%
O=C(COC(=O)/C=C/c1ccco1)Nc1ncc(Cl)cc1Cl,13%,-9%,-5%,50µM*,1%,-5%
COc1ccc(C)cc1S(=O)(=O)Nc1ccc(F)c(Cl)c1,-8%,-2%,13%[57.1 µM],10%[57.1 µM],-4%,2%
O=S(=O)(Nc1ccc(F)c(C(F)(F)F)c1)c1ccc(N2CCCCS2(=O)=O)cc1,.,?,-2%[57.1 µM],8%[57.1 µM],.,-13%
Cc1noc2c1C(c1ccc(N(C)C)cc1)C1=C(CC(C)(C)CC1=O)N2 (configuration not stated),-4%,-21%,6%,50µM*,-4%,7%
Cc1[nH]c(C)c2c(=O)n(Cc3ccccc3Cl)ncc12,.,.,5%,9%[57.1 µM],.,6%
CC(c1ccccc1)C1C(C#N)=C(N)OC2=C1C(=O)CC(C)(C)C2 (configuration not stated),20%,?,4%,3%,2%,6%
CC(=O)Nc1nc2n(n1)C(c1ccccc1)C=C(c1ccccc1)N2 (configuration not stated),-5%,i,84%,40µM*,-3%,5%
O=C(Cn1nnc(-c2ccccc2Cl)n1)N1CCN(S(=O)(=O)c2ccc(Cl)cc2)CC1,7.9µM*,-12%,-7%,11%,0%,14%
Nc1ccc(-c2nc3cc(N)ccc3o2)cc1,-7%,242%,59%,14%,2%,6%
Cc1nn(-c2cccc(Cl)c2)c2nc(-c3ccco3)cc(C(=O)O)c12,8%,-7%,51%,50µM*,-7%,0%
SMILES,PKM2 act,Anesthetic bind,TrxR1 substrate,TrxR1 inh,GALK inhibitor,mIDH1 inhibitor
Cc1ccc(C2=NN(CC(=O)NCCc3ccccc3)C(=O)CC2)cc1,.,2.5µM*,3%[57.1 µM],22%[57.1 µM],.,-8%
COc1ccc(-c2nc(Cn3c(=O)cc(-c4ccccc4)c4c(C)nn(C)c43)c(C)o2)cc1OC,.,43%,14%[57.1 µM],34%[57.1 µM],.,0%
CCCCC12CN3CC(C)(CN(C1)C3c1c[nH]c3ccccc13)C2=O (configuration not stated),.,-18%,-5%,9%,.,13%
CCOc1ccc(S(=O)(=O)Nc2ccc(-c3ccc(OC)nn3)cc2)cc1,.,?,-2%[57.1 µM],10%[57.1 µM],.,0%
O=C1S/C(=C\c2ccc(N3CCOCC3)o2)C(=O)N1Cc1ccc(F)cc1,2µM*,-13%,-11%[57.1 µM],2.5µM*,-1%,2%
CC1CCC(NC(=O)CCS(=O)(=O)c2ccc3c(c2)NC(=O)CS3)CC1 (configuration not stated),.,-11%,-1%,1%,0%,-8%
CCCCCCC(=O)N(O)C1CC(=O)N(c2ccc(Cl)cc2)C1=O (configuration not stated),?,-18%,9%[57.1 µM],11µM*,5%,3%
COc1cc(/C=C2/C=Cc3ccccc32)ccc1N(C)C,.,.,-10%,?,.,.
O=c1[nH][nH]c2c(N=Cc3ccccc3O)ccc(F)c12,23%,6%,6%,3.2µM*,.,13%
O=c1[nH]c(SCc2ccc(F)cc2)nc2c1CCCC2,.,-13%,0%,9%,.,.
COc1ccc(CCNC(=O)c2nc(-c3ccc(Cl)cc3)n3c2CCCCC3)c(OC)c1,.,35%,-2%,13%,.,-2%
CCC(C)(C)n1nnnc1C(c1cc2cccc(C)c2[nH]c1=O)N1CCCC1 (configuration not stated),4%,3%,8%[57.1 µM],?,0%,-7%
Cc1oc2c(c1C(=O)c1ccc(Cl)cc1)C(=O)C(=O)c1ccccc1-2,3%,-15%,79µM*,2%,-1%,19%
CCn1cc([N+](=O)[O-])c(C(=O)N2N=C(c3ccc4ccccc4c3)CC2c2cc(Br)ccc2O)n1 (configuration not stated),1%,1%,3%,12%,-3%,9%
COc1cc(/C=C/C(=O)OCC(=O)NCc2ccco2)ccc1O,.,.,-2%,50µM*,.,-3%
O=C(CCCl)Nc1cccc2cccnc12,.,.,9%,13µM*,.,.
Clc1ncc(C#Cc2ccccc2)c2ncncc12,.,.,35%,18µM*,.,.
Cc1ccc2nc(SCC(=O)c3ccc4c(c3)NC(=O)CO4)[nH]c2c1,-5%,?,-6%,14%[57.1 µM],0%,0%
Cc1ccc(S(=O)(=O)N2CCCN(S(=O)(=O)c3ccc(C)cc3)CC2)cc1,8.9µM*,-5%,-7%[57.1 µM],1%[57.1 µM],-2%,7%
COc1ccc(S(=O)(=O)N2CCN(C(=O)NCc3ccccc3)CC2)cc1,7.1µM*,-8%,7%[57.1 µM],12%[57.1 µM],0%,2%

# Compound activity as filed in PubChem.
